Measured values reported in PubChem BioAssay AID1851 (National Center for Advancing Translational Sciences (NCATS), 2009).
Among all 16,000 compounds or so, about 4,000 (25%) were called active. About 26% were inconclusive and are not listed. Not all results are given here. Values without a mark were called inactive. Calls follow the shape of the dose curve; as a rule, active = well fitted curve in the direction sought with a large enough effect; inconclusive = small, poorly fitted or top-dose-only effect, or effect the other way; inactive = no such curve, though single readings can be large or run the other way.

biological target: Cytochrome P450 2C9 (Homo sapiens) (UniProt P11712); assay: Cytochrome panel assay with activity outcomes; conditions: recombinant CYP, pro-luciferin dealkylation, luminescence, p450-cyp2c9; series mostly up to 57.1 µM; activity, negative = inhibition: at the top concentration
% is scaled to controls: 0 for no effect and ±100 for the full control effect.

Cytochrome P450 2C9 (Homo sapiens), sequence (P11712 whole entry, looked up): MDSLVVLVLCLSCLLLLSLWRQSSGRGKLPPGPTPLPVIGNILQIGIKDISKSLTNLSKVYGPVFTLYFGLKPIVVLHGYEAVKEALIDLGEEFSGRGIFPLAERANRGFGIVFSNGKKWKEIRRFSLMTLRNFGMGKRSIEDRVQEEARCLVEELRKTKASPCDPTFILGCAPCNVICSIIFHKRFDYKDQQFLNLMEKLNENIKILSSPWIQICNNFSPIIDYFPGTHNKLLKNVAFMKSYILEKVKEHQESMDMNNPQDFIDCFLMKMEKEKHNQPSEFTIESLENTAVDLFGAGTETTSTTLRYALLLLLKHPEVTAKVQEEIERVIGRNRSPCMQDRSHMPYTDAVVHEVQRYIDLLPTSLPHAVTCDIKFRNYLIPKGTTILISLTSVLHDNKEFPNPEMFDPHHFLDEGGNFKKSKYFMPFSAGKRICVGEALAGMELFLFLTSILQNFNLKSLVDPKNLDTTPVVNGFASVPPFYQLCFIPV

Row | Compound | activity, negative = inhibition | AC50
1 | COc1ccc2ccccc2c1/C=C\C(=O)c1ccccc1 |  | 1.26 µM (active)
2 | CCOC(=O)Cn1nc(C)n(-c2ccc(C)cc2)c1=O | 6.95% | 
3 | CN(C)CCCN1c2ccccc2C(C)(C)c2ccccc21 | -4.58% [at 11.4 µM] | 
4 | CN1CCCN(C2C3CC4CC(C3)CC2C4)CC1 (stereo unspecified) | -1.21% | 
5 | COc1ccccc1CNc1ncncc1-c1ccccc1C(F)(F)F | -18.6% [at 2.29 µM] | 
6 | Cc1cc(C(F)F)n2nc(C(=O)Nc3sc4c(c3C#N)CCC(C)C4)nc2n1 (stereo unspecified) | -11.3% | 
7 | Cc1ccc(NC(=O)CN2CCC(NC(=O)Cc3ccccc3)CC2)cc1C |  | 15.8 µM (active)
8 | CCn1c(=O)[nH]c2ccccc21 | 21.9% | 
9 | CN(C)CCNc1ccccn1 | 3.16% [at 11.4 µM] | 
10 | CN(C)CCCNc1c(C(=O)O)cnc2c1cnn2C | 12.5% | 
11 | O=C(c1cnccn1)N1CCC2(CC1)CCN(c1ccccn1)CC2 | 0.265% | 
12 | Cc1ccc(OC(=O)c2ccc(N3CCOCC3)c([N+](=O)[O-])c2)cc1 |  | 14.1 µM (active)
13 | CC(C)=NO[C@@H](C)c1cn([C@@H]2COC[C@@H]2O)nn1 | 11.5% [at 11.4 µM] | 
14 | CC(=O)SCC[N+](C)(C)C | 9.28% | 
15 | CN(C(=O)c1cnc(N2CCN(c3ncccn3)CC2)c2ccccc12)c1ccc(Cl)cc1 |  | 5.01 µM (active)
16 | CC1CCC(C(=O)O)([C@H](Br)C(=O)O)CC1 (stereo partly specified) | -6.22% [at 11.4 µM] | 
17 | COc1cccc([C@@H]2Oc3ccc(OC)cc3/C(=N/O[C@@H](C)CN3CCCCc4nc(C)c(C)cc43)[C@@H]2O)c1 |  | 1.58 µM (active)
18 | COc1cccc(CN2C(=O)N(C(C)C)C(N(O)C(=O)NC(C)C)C2(C)C)c1OC (stereo unspecified) |  | 15.8 µM (active)
19 | N/N=C1/CC(=O)NC(=O)N1 | 28.1% [at 11.4 µM] | 
20 | COCc1c(C(N)=O)nnn1-c1nonc1N | -9.91% | 
21 | O=C(c1cccc(F)c1)N1CCC2(CCCN(Cc3nccs3)C2)CC1 | -3.9% | 
22 | CC1CCOC2(O1)C(=O)N(CN1CCN(c3ccccc3F)CC1)c1ccccc12 (stereo unspecified) | 24.7% | 
23 | O=c1c(Oc2ccccc2Br)c(C(F)(F)F)oc2c(CN3CCCC3)c(O)ccc12 | -21.2% | 
24 | COC(=O)[C@@]1(Cc2ccc(F)cc2)[C@H]2c3cc(C(=O)N(C)C)n(Cc4ccc(C)o4)c3C[C@H]2CN1C(=O)c1ccccc1 |  | 10 µM (active)

Row | Compound | activity, negative = inhibition | AC50
25 | COc1ccc(-c2nc3cnc(N4CCNCC4)nc3n(Cc3cccc(OC)c3)c2=O)cc1 |  | 25.1 µM (active)
26 | COc1ccc(C(=O)NC(=S)NCc2ccccc2)cc1 |  | 15.8 µM (active)
27 | Cc1cccc(CNc2nc(-c3ccccc3CN(C)C)nc3ccccc23)c1 | -1.33% [at 2.29 µM] | 
28 | O=C(O)CSCNC(=O)CC12CC3CC(CC(C3)C1)C2 | -24.2% | 
29 | O=C(NCCCN1CCC(Cc2ccccc2)CC1)C1CCN(S(=O)(=O)N2CCOCC2)CC1 | -2.95% | 
30 | CC(Oc1ccc(Cl)cc1)C(=O)/C=C/N(C)C (stereo unspecified) |  | 12.6 µM (active)
31 | c1nc(NC2CCNCC2)c2cc(-c3ccc4c(c3)OCO4)ccc2n1 | 28.6% [at 2.29 µM] | 
32 | COc1ccc(/C(O)=C2/C(=O)C(=O)N(Cc3cccnc3)C2c2ccco2)cc1OC (stereo unspecified) |  | 8.91 µM (active)
33 | OC[C@H]1NC[C@@H](O)[C@@H](O)[C@H]1O | -27% | 
34 | N[C@H](CCCP(=O)(O)O)C(=O)O | -10.4% | 
35 | O=C1C(Cc2ccccc2)SC(=Nc2ccccc2)N1c1ccccc1 (stereo unspecified) |  | 15.8 µM (active)
36 | O=C(CSc1nnc2c3ccccc3c3ccccc3c2n1)Nc1ccccc1 |  | 2.51 µM (active)
37 | COCC(=O)N1CCN(c2ccc([N+](=O)[O-])cc2)CC1 | 11.2% | 
38 | CCN(CC)C(=O)CSc1nc(O)cc(=O)n1CC | -12.4% | 
39 | COc1ccccc1-c1ccc2ncnc(N3CCN(C)CC3)c2c1 | 1.65% [at 2.29 µM] | 
40 | O=C(Nc1cccc(F)c1)N1CC2(CCN(C(=O)c3csnn3)CC2)C1 | 4.96% | 
41 | C/C(=N\N=C1\NC(=O)CC(C(=O)O)S1)c1cccs1 (stereo unspecified) | -23% | 
42 | CN(C)c1ccc(-c2nc(NCCN3CCOCC3)c3ccccc3n2)cc1 | 10.3% [at 2.29 µM] | 
43 | CCOc1nc(N=C(N)N)nc2c(C)cccc12 | -3.81% | 
44 | CC(=O)[C@@H]1[C@@H]2C(=O)N(C3CCCCC3)C(=O)[C@@H]2C2c3ccccc3C=CN21 (stereo partly specified) |  | 15.8 µM (active)
45 | COc1ccccc1-c1nc(NCCN2CCOCC2)c2ccccc2n1 | 14% [at 2.29 µM] | 
46 | COc1c(O)ccc2c1CN1CCc3cc4c(cc3[C@@H]1C2)OCO4 | 1.47% [at 11.4 µM] | 
47 | c1ccc(-c2cccc(N3CC[C@@]4(CCCNC4)C3)c2)cc1 | -21.2% | 
48 | Cc1ccc(C(=O)N2CCN(c3ccc(C(F)(F)F)cn3)CC2)cc1 |  | 15.8 µM (active)

Row | Compound | activity, negative = inhibition | AC50
49 | COC(=O)c1nnn(Cc2ccccc2)c1N | 8.99% | 
50 | CCN1CCc2c(sc(N)c2C(N)=O)C1 | -3.22% | 
51 | CC1(C)CCC(NC(=O)[C@H](N)CCC(=O)O)CC1 | -12.5% | 
52 | CC(C)(C)C(=O)N1CCN(c2ccc([N+](=O)[O-])c(NCC3CCCO3)c2)CC1 (stereo unspecified) |  | 12.6 µM (active)
53 | Nc1c(S(=O)(=O)c2ccccc2)c2nc3ccccc3nc2n1Cc1ccco1 |  | 3.55 µM (active)
54 | COc1ccc2c3c(ccc2c1)N[C@H](C(=O)O)CC3 | -0.255% [at 11.4 µM] | 
55 | O=C(O)c1cccc(C(=O)O)c1S(=O)Cc1ccccc1 (stereo unspecified) | 7.56% [at 11.4 µM] | 
56 | Clc1ccc(COc2ccccn2)cc1Cl | -2.18% | 
57 | Cc1c(C)n(C(=O)CN2CCC(C)CC2)c2ccccc12 | 28.1% | 
58 | CCc1cc(Cl)c(OC)c(C(=O)NC[C@@H]2CCCN2CC)c1O | 0.663% [at 25.6 µM] | 
59 | O=C(c1cnccn1)N1CCC2(CC1)CCN(c1ncccn1)CC2 | 4.53% | 
60 | C[C@@H](C(=O)NCc1nc2ccccc2[nH]1)[C@@H]1C[C@@]1(C)[C@@H](NC(=O)OCc1ccccc1)c1ccccc1 |  | 10 µM (active)
61 | N[C@@]1(C(=O)O)CN[C@H](C(=O)O)C1 | 2.03% | 
62 | O=C(N/N=C/c1cccc(Oc2ccccc2)c1)c1cccc(Br)c1 |  | 7.08 µM (active)
63 | O=C(NCCOC12CC3CC(CC(C3)C1)C2)c1cccc(Br)c1 |  | 14.1 µM (active)
64 | CO[C@@H]1COC(=O)C/C=C\[C@H](C)COC(=O)[C@H](C)NC(=O)C/C=C\[C@H]1C | -7.79% [at 11.4 µM] | 
65 | CCSc1nnc(NC(=O)Cc2ccccc2OC)s1 | -20.3% | 
66 | Oc1cc2c(cc1O)[C@H](c1ccccc1)CNCC2 | -1.38% | 
67 | Cc1cc([N+](=O)[O-])ccc1-c1ccc(C2Nc3ccccc3C(=O)N2O)o1 (stereo unspecified) |  | 2.82 µM (active)
68 | CN(C)[C@H]1C(=O)C(C(=O)NCN2CCCC2)=C(O)[C@]2(O)C(=O)C3=C(O)c4c(O)cccc4[C@](C)(O)[C@H]3C[C@H]12 | -10.5% [at 11.4 µM] | 
69 | Cc1cccc(-c2c3c(=O)n(C)c(=O)n(C)c3cn2C2CCCCC2)c1 |  | 10 µM (active)
70 | Cn1c(=O)c2c3c(sc2n2cnnc12)CCC3 | -24.7% | 
71 | Cc1noc(C)c1-c1cc(NCc2ccccc2)ncn1 | 24.9% [at 2.29 µM] | 
72 | COc1ccc(CNc2ccnc(-c3ccccc3CN(C)C)n2)c(OC)c1 | 10.2% [at 2.29 µM] | 

Row | Compound | activity, negative = inhibition | AC50
73 | Nc1ccc(S(=O)(=O)Nc2ncccn2)cc1 | -7.42% [at 25.6 µM] | 
74 | N#Cc1cccc(NC(=O)N2CC3(CCN(C(=O)c4cnccn4)CC3)C2)c1 | 6.68% | 
75 | CCOc1ccc(NC(=O)N2CCC(c3ccc(C)cc3)C2)cc1 (stereo unspecified) |  | inactive
76 | O=C(O)[C@@H]1[C@@H](C(=O)NCc2ccncc2)[C@@H]2C=C[C@@H]1O2 | -12.4% [at 11.4 µM] | 
77 | Cc1cnnn1-c1ccc(C(=O)CCl)cc1 | -4.42% | 
78 | Cc1ccccc1-c1cc(Nc2ccccc2)ncn1 | 20.2% [at 2.29 µM] | 
79 | CC(=O)Nc1ccc(Nc2ncnc3c2cnn3-c2ccccc2)cc1 |  | 0.891 µM (active)
80 | Cc1cccc(C(=O)NC2CCN(C(=O)N3CCOCC3)CC2)c1 | -27% | 
81 | Cc1ccc(S(=O)(=O)NC(CC(C)C)C(=O)Oc2ccc3c4c(c(=O)oc3c2)CCC4)cc1 (stereo unspecified) | -27.3% | 
82 | O=C(NCc1cc(F)cc2c1OCCO2)[C@H]1C[C@@H]1[C@H](NP(=O)(c1ccccc1)c1ccccc1)c1ccccc1 |  | 12.6 µM (active)
83 | Cc1ccc(C(=O)N/N=C/c2ccc(S(=O)(=O)O)o2)c(Cl)c1 | -29.6% | 
84 | CN(C)c1cc(-c2cccc(NS(C)(=O)=O)c2)ncn1 | 16.1% [at 2.29 µM] | 
85 | COc1ccc(C(=O)n2c(SC)nc3cc4c(cc32)OCCO4)cc1 |  | 1.41 µM (active)
86 | Cc1cc2c(c(=O)o1)[C@@H](O)[C@H]1O[C@@H]1C2=O | -1.55% [at 11.4 µM] | 
87 | COc1ccc(-c2ccc(/C=C3\C(=O)N(c4ccccc4)N=C3c3ccccc3)o2)c([N+](=O)[O-])c1 |  | 2.51 µM (active)
88 | CN(CC(=O)N1CCN(c2ccccc2)CC1)S(=O)(=O)c1cnc[nH]1 |  | 0.0708 µM (active)
89 | NC(=NCCC[C@H](N)C(=O)O)NO | 14.3% | 
90 | N#Cc1ccc(C(c2nnnn2Cc2ccccc2)N2CCCC2)cc1 (stereo unspecified) | -67% | 
91 | CN(C)Cc1ccccc1-c1ccc2ncnc(NCc3ccccc3)c2c1 | -7.5% [at 2.29 µM] | 
92 | O=C1C=C[C@@H](O)[C@H]2[C@@H]3C(=O)N(c4cccc(Oc5ccccc5)c4)C(=O)[C@@H]3CC[C@H]12 | -24.8% [at 11.4 µM] | 
93 | CCOC(=O)[C@]1(CC(=O)O)CCCC1=O | -6.54% [at 11.4 µM] | 
94 | CCOC(=O)/C(C#N)=C1/SC(CC)C(=O)N1c1ccc(Br)cc1 (stereo unspecified) |  | 12.6 µM (active)
95 | Cc1ccccc1C(=O)Nc1cccc(NC(=S)NC(=O)c2cccs2)c1 |  | 3.55 µM (active)
96 | O=C1c2ccccc2C2=Nc3ccccc3SC(c3ccccc3F)C12 (stereo unspecified) |  | 0.0891 µM (active)
